From PubChem BioAssay (Tox21)
Results filed as inconclusive are left out. Calls of active or inactive are those of the source. Unless noted, the call rests on the fitted dose curve; in most records, active means well fitted curve in the direction sought with a large enough effect in the repeat runs; inconclusive means weak or mixed curves; inactive means no such curve, though single readings can be large; an effect the other way counts as inactive or inconclusive.

Legend:
[1] = qHTS assay to identify small molecule agonists of the peroxisome proliferator-activated receptor delta (PPARd) signaling pathway - cell viability counter screen (AID 743211); further: nearly all actives have a fitted effect of over 55% in size
Method in brief: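 Tox21 library compounds, delivered in DMSO, were incubated 17 h with PPARd-bla HEK293H cells; cytotoxicity was taken from CellTiter-Glo luminescence read 30 min after reagent addition.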

[2] = target: Peroxisome proliferator-activated receptor delta (Homo sapiens) (UniProt Q03181); assay: qHTS assay to identify small molecule agonists of the peroxisome proliferator-activated receptor delta (PPARd) signaling pathway (AID 743212; calls by dose curve)
Peroxisome proliferator-activated receptor delta (Homo sapiens), sequence (Q03181 whole entry, looked up): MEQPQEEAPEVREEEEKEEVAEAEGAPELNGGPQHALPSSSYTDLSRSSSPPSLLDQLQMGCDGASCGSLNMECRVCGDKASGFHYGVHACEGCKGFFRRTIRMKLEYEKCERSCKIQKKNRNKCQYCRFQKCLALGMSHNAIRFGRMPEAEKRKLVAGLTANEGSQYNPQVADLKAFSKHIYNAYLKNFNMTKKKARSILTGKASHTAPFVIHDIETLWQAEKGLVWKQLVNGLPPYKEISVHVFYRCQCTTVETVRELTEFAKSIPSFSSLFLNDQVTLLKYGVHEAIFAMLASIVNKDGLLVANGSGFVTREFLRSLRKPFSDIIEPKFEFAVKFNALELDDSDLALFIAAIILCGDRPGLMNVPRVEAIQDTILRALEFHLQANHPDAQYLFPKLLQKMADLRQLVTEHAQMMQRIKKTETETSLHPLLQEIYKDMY
Method in brief: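 HEK293H PPARd-bla cells; 5 h preincubation 37 C/5% CO2; compound (DMSO) 37 C; LiveBLAzer B/G FRET substrate 2 h RT; fluorescence intensity.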

[3] = qHTS assay to identify small molecule antagonists of the peroxisome proliferator-activated receptor delta (PPARd) signaling pathway - cell viability counter screen (AID 743213); further: nearly all actives have a fitted effect of over 50% in size
Method in brief: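 Viability counter-screen, qHTS format: PPARd-bla HEK293H, L165041 300 nM final, 17 h compound exposure at 37 C, CellTiter-Glo luminescence after 30 min RT.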

[4] = target: Peroxisome proliferator-activated receptor delta (Homo sapiens) (UniProt Q03181); assay: qHTS assay to identify small molecule antagonists of the peroxisome proliferator-activated receptor delta (PPARd) signaling pathway (AID 743215; active means well fitted inhibition curve with a large enough effect in the signal ratio in the repeat runs, not every such curve was filed as active; the % refers to the signal ratio;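 further: cells stimulated with agonist L165041 at 300 nM final during compound exposure; series mostly up to about 62 µM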)
Method in brief: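 PPARd-bla HEK293H cells (UAS-bla reporter) preincubated 5 h, then given compound plus 300 nM final L165041 agonist for 17 h at 37 C. Beta-lactamase activity read by LiveBLAzer B/G FRET substrate fluorescence after 2 h at room temperature.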

[5] = target: Bile acid receptor (Homo sapiens) (UniProt Q96RI1); assay: qHTS assay to identify small molecule antagonists of the farnesoid-X-receptor (FXR) signaling pathway (AID 743217; active means well fitted inhibition curve with a large enough effect in the signal ratio in the repeat runs, not every such curve was filed as active; the % refers to the signal ratio)
Bile acid receptor (Homo sapiens), sequence (Q96RI1 whole entry, looked up): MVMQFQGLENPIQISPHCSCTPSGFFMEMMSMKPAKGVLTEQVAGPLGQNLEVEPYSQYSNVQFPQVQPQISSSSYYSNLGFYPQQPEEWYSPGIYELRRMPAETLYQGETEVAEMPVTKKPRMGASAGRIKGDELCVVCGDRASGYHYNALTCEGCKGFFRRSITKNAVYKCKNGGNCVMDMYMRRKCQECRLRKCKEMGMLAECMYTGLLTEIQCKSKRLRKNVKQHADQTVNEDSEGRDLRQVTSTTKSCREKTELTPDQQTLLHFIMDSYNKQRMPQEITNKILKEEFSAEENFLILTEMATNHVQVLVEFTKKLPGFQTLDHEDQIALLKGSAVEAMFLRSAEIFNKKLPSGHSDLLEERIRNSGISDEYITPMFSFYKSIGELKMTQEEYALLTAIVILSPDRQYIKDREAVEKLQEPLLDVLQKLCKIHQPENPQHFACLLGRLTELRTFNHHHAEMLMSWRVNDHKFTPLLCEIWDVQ
Method in brief: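 FXR-UAS-bla HEK 293T cells (beta-lactamase reporter) given compound plus chenodeoxycholic acid (50 uM final), 16 h at 37C. LiveBLAzer B/G FRET substrate added for 2 h at room temperature; fluorescence read.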

[6] = qHTS assay to identify small molecule agonists of the farnesoid-X-receptor (FXR) signaling pathway - cell viability counter screen (AID 743218); further: nearly all actives have a fitted effect of over 45% in size
Method in brief: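 FXR-UAS-bla HEK 293T cells exposed to compounds for 16 h at 37C. Cytotoxicity read in the same wells by CellTiter-Glo luminescence after 30 min at room temperature, following the beta-lactamase FRET read.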

[7] = target: Bile acid receptor (Homo sapiens) (UniProt Q96RI1); assay: qHTS assay to identify small molecule agonists of the farnesoid-X-receptor (FXR) signaling pathway (AID 743220; active means well fitted activation curve with a large enough effect in the signal ratio in the repeat runs, not every such curve was filed as active; the % refers to the signal ratio)
Method in brief: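 Beta-lactamase reporter under UAS control in GeneBLAzer FXR HEK 293T cells (5000/well) measured with LiveBLAzer FRET substrate after 2 h at room temperature. Compound exposure lasted 16 h at 37C.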

[8] = qHTS assay to identify small molecule antagonists of the farnesoid-X-receptor (FXR) signaling pathway - cell viability counter screen (AID 743221; active means well fitted cell-killing curve with a large enough effect in the repeat runs, not every such curve was filed as active; further: nearly all actives have a fitted effect of over 50% in size)
Method in brief: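 Cytotoxicity is taken from ATP luminescence (CellTiter-Glo, 30 min, room temperature) in FXR-bla HEK 293T cells previously incubated 16 h at 37 C with compound and chenodeoxycholic acid at 50 uM final.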

[9] = target: Vitamin D3 receptor (Homo sapiens) (UniProt P11473); assay: qHTS assay to identify small molecule agonists of the vitamin D receptor (VDR) signaling pathway (AID 743222; calls by dose curve)
Vitamin D3 receptor (Homo sapiens), sequence (P11473 whole entry, looked up): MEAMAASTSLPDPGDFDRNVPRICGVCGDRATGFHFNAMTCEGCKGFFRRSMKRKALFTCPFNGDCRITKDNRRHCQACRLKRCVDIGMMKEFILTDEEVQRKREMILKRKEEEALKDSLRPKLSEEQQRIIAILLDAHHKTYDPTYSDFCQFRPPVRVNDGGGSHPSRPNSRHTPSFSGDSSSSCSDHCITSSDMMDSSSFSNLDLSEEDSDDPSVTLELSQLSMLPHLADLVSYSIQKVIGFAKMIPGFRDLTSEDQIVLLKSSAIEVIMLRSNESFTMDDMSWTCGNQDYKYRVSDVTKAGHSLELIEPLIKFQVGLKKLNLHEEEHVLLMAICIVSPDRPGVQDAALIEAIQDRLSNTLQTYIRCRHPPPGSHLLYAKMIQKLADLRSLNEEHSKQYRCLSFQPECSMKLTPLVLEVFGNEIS
Method in brief: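 VDR-bla cells plated 4 h at 37 C, then exposed to compounds for 16 h at 37 C. Beta-lactamase reporter activity measured by fluorescence after 2 h room-temperature loading with LiveBLAzer B/G FRET substrate.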

[10] = target: Vitamin D3 receptor (Homo sapiens) (UniProt P11473); assay: qHTS assay to identify small molecule antagonists of the vitamin D receptor (VDR) signaling pathway (AID 743223; active means well fitted inhibition curve with a large enough effect in the signal ratio in the repeat runs, not every such curve was filed as active; the % refers to the signal ratio)
Method in brief: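 Quantitative HTS in VDR-bla reporter cells stimulated with 1alpha,25-dihydroxyvitamin D3, 3 nM final. Compound exposure 16 h, 37C, 5% CO2. Read-out: beta-lactamase FRET substrate fluorescence, 2 h RT.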

[11] = qHTS assay to identify small molecule agonists of the vitamin D receptor (VDR) signaling pathway - cell viability counter screen (AID 743224); further: series mostly up to about 63 µM; nearly all actives have a fitted effect of over 50% in size
Method in brief: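 VDR-bla cells, 4 h after plating, exposed to compounds for 16 h at 37C; viability then read in the same wells as CellTiter-Glo luminescence after 30 min at room temperature, following the bla FRET read.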

[12] = qHTS assay to identify small molecule antagonists of the vitamin D receptor (VDR) signaling pathway - cell viability counter screen (AID 743225); further: nearly all actives have a fitted effect of over 50% in size
Method in brief: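 Same-well multiplex: following 16 h treatment of HEK 293T cells carrying a UAS-driven beta-lactamase reporter with compound and agonist (3 nM final), and a 2 h FRET substrate step, CellTiter-Glo was added and luminescence read after 30 min.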

[13] = qHTS assay to identify small molecule agonists of the NFkB signaling pathway (AID 1159509; active means well fitted curve in the direction sought with a large enough effect in the signal ratio in the repeat runs, not every such curve was filed as active; the % refers to the signal ratio; further: series mostly up to about 61 µM)
Method in brief: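 NFkB-bla ME-180 cells carry a beta-lactamase reporter under an NF-kB response element. They were plated overnight, then exposed to compounds for 5 h at 37 C. Read-out is LiveBLAzer FRET after 1.5 hr at room temperature (405 nm excitation; 460/530 nm emission).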

[14] = qHTS assay to identify small molecule agonists of the NFkB signaling pathway - cell viability counter screen (AID 1159515; calls by dose curve; further: series mostly up to about 61 µM; nearly all actives have a fitted effect of over 55% in size)
Method in brief: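 NFkB-bla ME-180 cells, 2,000/well, plated overnight at 37 C; compound added for 5 hr at 37 C. Viability read in the same wells as the bla reporter, by CellTiter-Glo luminescence after 30 min at room temperature.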

[15] = qHTS assay to identify small molecule agonists of the endoplasmic reticulum stress response signaling pathway (AID 1159516; active means well fitted activation curve with a large enough effect in the signal ratio in the repeat runs, not every such curve was filed as active; the % refers to the signal ratio)
Method in brief: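 CellSensor ESRE-bla HeLa cells, 1,500 per well, plated overnight, then exposed to compounds for 5 hr at 37 C. Beta-lactamase reporter read with LiveBLAzer B/G FRET substrate after 2 hr at room temperature, 405 nm excitation, 460 and 530 nm emission.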

[16] = qHTS assay to identify small molecule agonists of the AP-1 signaling pathway - cell viability counter screen (AID 1159525; calls by dose curve; further: nearly all actives have a fitted effect of over 55% in size)
Method in brief: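 Luminescent ATP readout (Cell Titer Glo, 30 min RT), normalised to DMSO and tetra n-octyl ammonium bromide controls. Cells were ME-180 AP-1-bla in 0.5% dialyzed FBS Opti-MEM, with a 5 h, 37 °C compound exposure.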

[17] = qHTS assay to identify small molecule agonists of the AP-1 signaling pathway (AID 1159526; calls by dose curve)
[18] = target: Nuclear receptor ROR-gamma (Homo sapiens) (UniProt P51449); assay: qHTS assay to identify small molecule antagonists of the retinoid-related orphan receptor gamma (ROR-gamma) signaling pathway (AID 1159521)
Method in brief: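 Inducible-expression reporter assay: doxycycline (1 uM final) switched on RORγ in CHO cells bearing a ROR response element-luciferase construct, with test compounds present from 2 h beforehand. Decreased luminescence after 16 h defined antagonist activity.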

[19] = qHTS assay to identify small molecule agonists of the endoplasmic reticulum stress response signaling pathway - cell viability counter screen (AID 1159517; calls by dose curve)
Method in brief: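 HeLa cells carrying an ESRE-driven beta-lactamase reporter receive compound for 5 hr at 37 C. Cell viability is then gauged with CellTiter-Glo by luminescence, 30 min at room temperature.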

[20] = qHTS assay to identify small molecule antagonists of the retinoid-related orphan receptor gamma (ROR-gamma) signaling pathway - cell viability counter screen (AID 1159520); further: nearly all actives have a fitted effect of over 50% in size
Method in brief: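 Cytotoxicity was read from cellular ATP (CellTiter-Glo luminescence) after 16 hr at 37 C with 1 uM doxycycline induction. The inducer was added 2 hr after compound transfer to Tet-on ROR gamma CHO cells.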

Measured: Potency

ClC1=C(Cl)C1(Cl)Cl
not listed: [18] | [19] | [20]
inactive: all other assays above

Nc1cccc2c(N)cccc12
inactive: [1] | [2] | [5] | [11] | [13] | [14] | [15] | [18]

CCN(CC)C(=O)N1CCN(C)CC1
not listed: [2] | [6] | [15]
inactive: all other assays above

CCN(CC)c1cccc(O)c1
not listed: [2] | [5] | [7] | [8] | [9] | [10] | [15]
inactive: all other assays above

CC(C)c1ccc(C#N)cc1
not listed: [4] | [5] | [7] | [12] | [15]
inactive: all other assays above

O=C(O)c1cccc(C[C@@H]2COc3ccc(OCc4nc5cc(F)ccc5s4)cc3[C@@H]2O)c1
not listed: [2] | [4] | [5] | [7] | [15]
inactive: all other assays above

CC(C)c1ccc(C(=O)N=C(N)N)cc1S(C)(=O)=O
not listed: [3] | [4] | [5] | [7] | [12] | [15]
inactive: all other assays above

C1=CCC2CC=CC2C1 (stereo unspecified)
not listed: [4] | [15]
inactive: all other assays above

CCCC(=O)OC(=O)CCC
not listed: [5] | [6] | [7] | [9] | [10] | [15]
inactive: all other assays above
